Assay results taken from PubChem BioAssay (NCATS).
Values without a mark were called inactive. Records with an inconclusive call do not appear. Entries that show only a call come without a potency. Active and inactive are the calls of the source. The call rests on the fitted dose curve; in most records, active means well fitted curve in the direction sought with a large enough effect; inconclusive means small, poorly fitted or top-dose-only effect, or another doubt; inactive means no such curve, though single readings can be large; an effect the other way counts as inactive or inconclusive. Where a SMILES comes first, the peptide text is derived from it. The star is where a group is joined. AMC = Cc1cc(=O)oc2cc(N*)ccc12; Cbz = O=C(OCc1ccccc1)*

What was measured:
[1] = molecular target: Glutathione peroxidase 1 (Homo sapiens) (UniProt P07203); assay: Primary qHTS Assay for Inhibitors of Recombinant Selenoprotein Glutathione Peroxidase 1 (GPX1) (AID 1845191); further: nearly all actives have a fitted effect of over 65% in size; further: potency means the concentration at half of the fitted maximal effect
Method in brief: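 GPX1 10 nM, GR 100 nM, GSH 1 mM, NADPH 0.5 mM, CHP 0.5 mM (final). 30-min cpd preincubation, RT. Ex340/Em450 read t=0, t=15 min.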

[2] = molecular target: Luciferin 4-monooxygenase (Photinus pyralis) (UniProt P08659); assay: Primary firefly luciferase (FLuc) qHTS assay for identification of artifact compounds. (AID 1845220); further: nearly all actives have a fitted effect of over 60% in size; on activity change, negative = inhibition: series mostly up to about 54 µM
Method in brief: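 qHTS, 15 min compound preincubation with substrate (10 uM luciferin, 10 uM ATP) at RT, then 10 nM FLuc; 5 min; luminescence; % inhibition vs no-enzyme/DMSO controls, 4-parameter Hill fit.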

[3] = Primary fluorescence-based thiol-reactive (MSTI) qHTS assay for identification of artifact compounds. (AID 1845221); further: nearly all actives have a fitted effect of over 65% in size; further: potency means the concentration at half of the fitted maximal effect;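 on activity change, negative = thiol reactive: series mostly up to about 54 µM; thiol-reactive compounds lower the probe fluorescence signal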
Method in brief: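 First, 4 uM MSTI in 2% DMSO/PBS pH 7.4 was dispensed; next, compounds were added; then plates sat 1 h at room temperature without light. Finally, emission at 598 nm was recorded.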

[4] = system: Nanoluciferase (engineered Oplophorus gracilirostris luciferase); assay: Primary Nanoluciferase (NLuc) qHTS assay for identification of artifact compounds. (AID 1845222); further: series mostly up to about 54 µM
Method in brief: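 Luminescence read-out of secreted NLuc in S16 cell conditioned medium (1:55); compounds tested with 15 min RT preincubation, then Nano-Glo substrate 1:100, 5 min. % inhibition vs no-enzyme and DMSO controls, 4-parameter Hill fit.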

[5] = Primary redox qHTS assay for identification of artifact compounds. (AID 1845223)
Method in brief: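 Redox-cycling detection via DTT (250 uM final) oxidation coupled to Amplex Red (25 uM)/HRP (250 mU/mL) in HBSS. 15 min preincubation plus 30 min after DTT, room temperature. Ex/Em 525/598 nm; 4-parameter Hill fit against DMSO and 10 uM DA3003.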

Glutathione peroxidase 1 (Homo sapiens), sequence (P07203 whole entry, looked up): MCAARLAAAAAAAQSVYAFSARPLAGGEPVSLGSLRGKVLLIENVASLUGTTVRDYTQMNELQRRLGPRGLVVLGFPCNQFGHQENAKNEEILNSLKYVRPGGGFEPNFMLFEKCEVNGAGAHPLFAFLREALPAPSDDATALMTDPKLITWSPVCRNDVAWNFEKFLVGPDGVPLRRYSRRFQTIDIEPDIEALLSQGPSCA

CC(O)C1CCC2C3CCC4CC(OC5OC(C(=O)O)C(O)C(O)C5O)CCC4(C)C3CCC12C (stereo unspecified)
Potency [1]: inactive | Potency [2]: inactive | Potency [3]: inactive | Potency [4]: inactive

Cc1cc(=O)oc2cc(NC(=O)[C@H](CCC(=O)O)NC(=O)[C@H](CC(C)C)NC(=O)[C@H](CC(C)C)NC(=O)OCc3ccccc3)ccc12 (Cbz-Leu-Leu-Glu-{AMC})
Potency [1]: 22.7 µM (active) | Potency [2]: inactive | Potency [3]: inactive | Potency [4]: inactive | Potency [5]: inactive

C=C1[C@H](OC(C)=O)[C@H]2[C@@H](OC(=O)c3ccccc3)[C@@H](C)C[C@]2(O)[C@@H](OC(C)=O)[C@H](C)/C=C/C(C)(C)C(=O)[C@H](OC(C)=O)[C@H]1OC(C)=O
Potency [1]: inactive | Potency [2]: inactive | Potency [3]: inactive | Potency [4]: inactive | Potency [5]: inactive

CCC1(O)CC2c3cc(OC)c(OC)cc3CCN2CC1CC(C)C (stereo unspecified)
Potency [1]: inactive | Potency [2]: inactive | Potency [3]: inactive | Potency [4]: inactive | Potency [5]: inactive

CCC(C)/C=C(C)/C=C/C1=CC2=C(Cl)C(=O)C(C)(OC(C)=O)C(=O)C2=CN1C(CCCN=C(N)N)C(=O)O (stereo unspecified)
Potency [1]: inactive | Potency [2]: inactive | Potency [3]: 1.03 µM (active) | Potency [4]: inactive | Potency [5]: inactive

COc1cc(O[C@@H]2O[C@H](CO[C@H]3OC[C@](O)(CO)[C@H]3O)[C@@H](O)[C@H](O)[C@H]2O)cc(OC)c1O
Potency [1]: inactive | Potency [2]: inactive | Potency [4]: inactive | Potency [5]: inactive

CCCCC(=O)N1c2ccccc2NC2=C(C(=O)CCC2)C1c1ccccc1Cl (stereo unspecified)
Potency [1]: inactive | Potency [2]: inactive | Potency [3]: inactive | Potency [4]: inactive | Potency [5]: inactive

O=C(c1c2ccccc2cc2ccccc12)N1CCC(N2CCC[C@@H](C(=O)N3CCOCC3)C2)CC1
Potency [1]: inactive | Potency [2]: inactive | Potency [3]: inactive | Potency [4]: inactive | Potency [5]: inactive

C[C@]12CCC[C@](C)(C(=O)O)C1[C@@H](O)[C@@H](O)C13CC(CCC12)C(CO)(O[C@@H]1O[C@H](CO)[C@@H](O)[C@H](O)[C@H]1O)C3 (stereo partly specified)
Potency [1]: inactive | Potency [2]: inactive | Potency [4]: inactive | Potency [5]: inactive

COC(=O)[C@H](c1ccccc1Cl)N1CCC2SC(=O)C=C2C1 (stereo partly specified)
Potency [1]: 8.06 µM (active) | Potency [2]: inactive | Potency [4]: inactive

CC1(C)C(=O)CCC2(C)C1C(O)C=C1COC(=O)C12O (stereo unspecified)
Potency [1]: inactive | Potency [2]: inactive | Potency [4]: inactive | Potency [5]: inactive

CC(=O)OC/C(=C/C(=O)O)CC[C@@H]1C(CO)=CC[C@@H]2C(C)(C)CCC[C@@]12C
Potency [1]: inactive | Potency [2]: inactive | Potency [4]: inactive

C=C1CCC2C(C)(C)CC(O)CC2(C)C1CCC(C)CC(=O)O (stereo unspecified)
Potency [1]: inactive | Potency [2]: inactive | Potency [3]: 18.5 µM (active) | Potency [4]: inactive

CC1(C)CC[C@]2(C(=O)O[C@@H]3O[C@H](CO[C@@H]4O[C@H](CO)[C@@H](O)[C@H](O)[C@H]4O)[C@@H](O)[C@H](O[C@@H]4O[C@H](CO)[C@@H](O)[C@H](O)[C@H]4O)[C@H]3O)[C@H](O)C[C@]3(C)C(=CCC4[C@@]5(C)CC[C@H](O[C@@H]6OC[C@@H](O)[C@H](O)[C@H]6O)[C@@](C)(C(=O)O)C5CC[C@]43C)[C@@H]2C1 (stereo partly specified)
Potency [1]: inactive | outcome [2]: inactive [at 11.6 µM] | activity change, negative = thiol reactive [3]: 59.1% [at 11.5 µM] | activity, negative = inhibition [4]: -3.16% [at 11.6 µM]

C[C@@H]1O[C@@H](O[C@H]2[C@H](O)[C@@H](O)[C@H](OC(=O)[C@]34CCC(C)(C)C[C@H]3C3=CCC5[C@@]6(C)CC[C@H](O[C@@H]7O[C@H](C(=O)O)[C@@H](O)[C@H](O)[C@H]7O)C(C)(C)C6CC[C@@]5(C)[C@]3(C)CC4)O[C@@H]2CO)[C@H](O)[C@H](O)[C@H]1O (stereo partly specified)
Potency [1]: inactive | activity change, negative = inhibition [2]: -16.1% [at 11.6 µM] | activity change, negative = thiol reactive [3]: 74.8% [at 11.5 µM] | activity, negative = inhibition [4]: -3.67% [at 11.6 µM]

Cc1ccc2nc(NC(=O)CSc3nc4c(c(=O)n3-c3ccc(F)cc3)SCC4)sc2c1
Potency [1]: inactive | Potency [2]: inactive | Potency [3]: inactive | Potency [4]: inactive | Potency [5]: inactive

CC(CC(C)O[C@@H]1O[C@H](CO)[C@@H](O)[C@H](O)[C@H]1O)OC(=O)/C=C/c1ccc(O)cc1 (stereo partly specified)
Potency [1]: inactive | Potency [2]: inactive | Potency [3]: 4.62 µM (active) | Potency [4]: inactive | Potency [5]: inactive

COc1ccc(NC(=O)c2ccc(-c3ccc(C(N)=O)cc3C)cc2)cc1N1CCN(C)CC1
Potency [1]: inactive | Potency [2]: inactive | Potency [3]: inactive | Potency [5]: inactive

C/C(=C\C(=O)C(C)C1CCC2C3=C(CCC21C)C1(C)CCC(=O)C(C)(C)C1(O)CC3)C(C)(C)O (stereo unspecified)
Potency [1]: inactive | Potency [2]: inactive | Potency [4]: inactive | Potency [5]: inactive

CC1=C[C@H]2[C@@H](CC1=O)[C@H](C)C[C@H](O)[C@H]2C(C)C
Potency [1]: inactive | Potency [2]: inactive | Potency [3]: inactive | Potency [4]: inactive | Potency [5]: inactive

COc1cc(CCCO)ccc1O[C@@H]1O[C@H](CO)[C@@H](O)[C@H](O)[C@H]1O
Potency [1]: inactive | Potency [2]: inactive | Potency [3]: 16.5 µM (active) | Potency [4]: inactive | Potency [5]: inactive

Cc1cc(-c2nncc3c(C(C)(C)C)c(OCc4ncnn4C)nn23)no1
Potency [1]: inactive | Potency [2]: inactive | Potency [3]: inactive | Potency [4]: inactive | Potency [5]: inactive

CC1(C)CC[C@]2(C(=O)O[C@@H]3O[C@H](CO)[C@@H](O)[C@H](O)[C@H]3O)CC[C@]3(C)C(=CCC4[C@@]5(C)CC[C@H](OC6OC(C(=O)O)C(OC7OC(CO)C(O)C(O)C7O)C(O)C6O)C(C)(C)C5CC[C@]43C)C2C1 (stereo partly specified)
Potency [1]: inactive | activity change, negative = inhibition [2]: -0.627% [at 11.6 µM] | activity change, negative = thiol reactive [3]: 280% [at 11.5 µM] | activity, negative = inhibition [4]: 0% [at 11.6 µM]
